In test [1] the target is Voltage-gated inwardly rectifying potassium channel KCNH2 (Homo sapiens) (UniProt Q12809). The test is described as follows: qHTS Assay for Small Molecule Inhibitors of the Human hERG Channel Activity (AID 588834).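 Note: potency is the fitted concentration of half-maximal effect; lower thallium flux fluorescence means stronger hERG block; nearly all actives have a fitted effect of over 50% in size.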 As to conditions: U2OS BacMam hERG, FluxOR thallium flux fluorescence; series mostly up to 92.2 µM. An outline of the steps:
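Measured: FluxOR fluorescence after thallium stimulation in U2OS cells transduced with hERG by baculovirus. Compounds pre-incubated around 10 min; medium Opti-MEM with 2% FCS. AC50 from Hill equation.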
Background: In qHTS, concentration-response curves come from the screen itself.

Test [2] is described as follows: qHTS of Trypanosoma Brucei Inhibitors: LOPAC Validation (AID 624147). To be noted: purified enzyme assay, luminescence, 45 min; series mostly up to 57.5 µM. The method in brief: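 TbPYK + substrate in 50 mM TEA pH 7.2, 100 mM KCl, 10 mM MgCl2, 0.05% BSA, 0.01% Tween-20; cpd pinned; ADP 130 uM final; 45 min RT; Kinase-Glo Plus 10 min; luminescence endpoint.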
For test [3], the target named is Glucagon-like peptide 1 receptor (Homo sapiens) (UniProt P43220). The test is described as follows: qHTS of GLP-1 Receptor Agonists: LOPAC Validation (AID 624148).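 Note: higher luminescence signal means agonism.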 To be noted: GLP-1R agonist cell assay; series mostly up to 46.1 µM. An outline of the steps: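 HEK293 cells stably co-expressing a cAMP-responsive luciferase reporter and a hypersensitive GLP-1R were plated 12 h at 37 °C and exposed to compounds for 4-6 hr at 37 °C, 5% CO2. Luminescence was read 12 min after adding detection reagent.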
Glucagon-like peptide 1 receptor (Homo sapiens), sequence (P43220 whole entry, looked up): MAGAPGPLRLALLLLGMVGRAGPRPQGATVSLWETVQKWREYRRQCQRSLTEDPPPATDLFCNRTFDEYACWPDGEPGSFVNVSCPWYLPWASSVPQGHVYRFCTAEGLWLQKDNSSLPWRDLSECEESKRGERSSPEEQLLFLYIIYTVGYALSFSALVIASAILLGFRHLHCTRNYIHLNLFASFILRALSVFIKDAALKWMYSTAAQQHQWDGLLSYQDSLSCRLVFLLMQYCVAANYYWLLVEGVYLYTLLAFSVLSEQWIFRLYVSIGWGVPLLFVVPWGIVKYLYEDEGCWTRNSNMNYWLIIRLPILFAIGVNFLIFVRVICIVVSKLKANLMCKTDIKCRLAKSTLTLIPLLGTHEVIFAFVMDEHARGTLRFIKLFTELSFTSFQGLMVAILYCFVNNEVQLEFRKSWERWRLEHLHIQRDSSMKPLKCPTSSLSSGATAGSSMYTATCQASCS

Test [4] can be described thus: HTS Assay for Allosteric Antagonists of the Human D2 Dopamine Receptor: Hit Validation in HTRF (AID 624455).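 Note: stable D1 dopamine receptor cell line scored for blocking the D1 response.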 As to conditions: Cells stably expressing D1 dopamine receptor, inhibition mode; series mostly up to 46.1 µM. An outline of the steps: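 Hits were examined in an HTRF assay using cells stably expressing the D1 dopamine receptor, scoring inhibition of the D1-mediated response. The preceding primary screen tracked calcium flux after an EC80 dopamine addition in force-coupled, inducible Hek293 Trex D2 cells.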
On the technique in general: TR-FRET usually uses a lanthanide donor and a delayed reading to cut background.

In test [5] the target is Luciferin 4-monooxygenase (Photinus pyralis) (UniProt P08659). Nature of the test: Biochemical firefly luciferase enzyme assay for NPC (AID 624030).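 Note: purified P. pyralis luciferase at 10 nM with luciferin and ATP substrate; nearly all actives have a fitted effect of over 70% in size.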 To be noted: purified P. pyralis luciferase, luminescence, 5 min; series mostly up to 58.6 µM. The method in brief:
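Counter-screen for direct inhibition of the luciferase enzyme by approved-drug library compounds, run at 10 nM enzyme in 50 mM Tris acetate (final). Luminescence was read within 5 min of enzyme-buffer addition and normalized to PTC124 versus DMSO (0%).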

The target of test [6] is Glutaminase kidney isoform, mitochondrial (Homo sapiens) (UniProt O94925). The test is described as follows: qHTS for Inhibitors of Glutaminase (GLS): LOPAC Validation (AID 624146). Note: nearly all actives have a fitted effect of over 60% in size. Note: potency is the fitted concentration of half-maximal effect. As to conditions: glutaminase enzyme activity inhibition; series mostly up to 46.1 µM. An outline of the steps: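 Two-point fluorescence kinetic (t0, 30 min RT) for hKGA; glutamate detected via glutamate oxidase–HRP–Amplex Red. Substrate: 1 mM L-glutamine solution; buffer 45 mM KH2PO4, pH 8.2.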
Glutaminase kidney isoform, mitochondrial (Homo sapiens), sequence (O94925 whole entry, looked up, canonical isoform): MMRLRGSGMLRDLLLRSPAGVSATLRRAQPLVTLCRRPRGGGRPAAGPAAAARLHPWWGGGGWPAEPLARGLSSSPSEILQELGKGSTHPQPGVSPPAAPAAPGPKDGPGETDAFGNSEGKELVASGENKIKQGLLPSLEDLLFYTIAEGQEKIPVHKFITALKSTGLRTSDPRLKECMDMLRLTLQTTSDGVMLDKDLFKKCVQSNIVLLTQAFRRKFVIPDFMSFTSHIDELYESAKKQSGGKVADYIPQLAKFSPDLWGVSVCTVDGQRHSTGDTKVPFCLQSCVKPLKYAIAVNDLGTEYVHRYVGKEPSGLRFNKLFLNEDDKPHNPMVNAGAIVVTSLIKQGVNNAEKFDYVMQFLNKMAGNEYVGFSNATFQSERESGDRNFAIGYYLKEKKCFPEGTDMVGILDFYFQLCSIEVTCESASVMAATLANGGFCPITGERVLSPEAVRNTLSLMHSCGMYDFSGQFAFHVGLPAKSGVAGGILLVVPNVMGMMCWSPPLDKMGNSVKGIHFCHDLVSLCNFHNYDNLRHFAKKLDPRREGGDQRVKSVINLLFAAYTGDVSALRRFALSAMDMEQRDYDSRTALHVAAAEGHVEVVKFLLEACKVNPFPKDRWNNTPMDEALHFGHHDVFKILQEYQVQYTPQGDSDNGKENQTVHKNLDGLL

Test [7] is described as follows: S16 Schwann cell PMP22 intronic element beta-lactamase assay (AID 624044; calls by dose curve; note: potency is the fitted concentration of half-maximal effect; nearly all actives have a fitted effect of over 15% in size). As to conditions: S16 rat Schwann cells, PMP22 element beta-lactamase FRET, 24 h; series mostly up to 38.3 µM. An outline of the steps: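 Rat S16 Schwann cells with beta-Lac driven by a PMP22 intronic element, compound-treated 24 h at 37 °C. LiveBLAzer FRET B/G read: 460 nm normalized to potassium clavulanate vs DMSO; 535 nm FRET as viability; concentration-effect curves classified.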

Records with an inconclusive call do not appear. A call without a number means that no potency is given here. Activity calls are given as the source filed them. Unless noted, calls come from the whole dose curve; as a rule, active = well fitted curve in the direction sought with a large enough effect; inconclusive = small, poorly fitted or top-dose-only effect, or another doubt; inactive = no such curve, though single readings can be large; an effect the other way counts as inactive or inconclusive.

Luciferin 4-monooxygenase (Photinus pyralis), sequence (P08659 whole entry, looked up): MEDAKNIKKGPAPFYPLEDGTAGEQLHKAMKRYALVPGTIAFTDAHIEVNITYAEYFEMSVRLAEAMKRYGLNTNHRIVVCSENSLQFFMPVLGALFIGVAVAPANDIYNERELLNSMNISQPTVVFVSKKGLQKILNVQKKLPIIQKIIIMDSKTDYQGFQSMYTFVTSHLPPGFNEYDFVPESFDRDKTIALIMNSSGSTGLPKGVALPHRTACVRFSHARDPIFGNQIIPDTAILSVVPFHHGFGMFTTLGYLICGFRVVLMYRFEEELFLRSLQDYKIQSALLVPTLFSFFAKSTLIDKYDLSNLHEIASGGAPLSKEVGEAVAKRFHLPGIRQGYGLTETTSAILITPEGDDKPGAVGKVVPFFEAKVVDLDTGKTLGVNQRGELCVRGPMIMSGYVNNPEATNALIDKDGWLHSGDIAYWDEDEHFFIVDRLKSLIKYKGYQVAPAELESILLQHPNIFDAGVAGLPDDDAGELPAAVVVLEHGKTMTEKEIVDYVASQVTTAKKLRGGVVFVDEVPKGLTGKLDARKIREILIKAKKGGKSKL
Voltage-gated inwardly rectifying potassium channel KCNH2 (Homo sapiens), sequence (Q12809 whole entry, looked up): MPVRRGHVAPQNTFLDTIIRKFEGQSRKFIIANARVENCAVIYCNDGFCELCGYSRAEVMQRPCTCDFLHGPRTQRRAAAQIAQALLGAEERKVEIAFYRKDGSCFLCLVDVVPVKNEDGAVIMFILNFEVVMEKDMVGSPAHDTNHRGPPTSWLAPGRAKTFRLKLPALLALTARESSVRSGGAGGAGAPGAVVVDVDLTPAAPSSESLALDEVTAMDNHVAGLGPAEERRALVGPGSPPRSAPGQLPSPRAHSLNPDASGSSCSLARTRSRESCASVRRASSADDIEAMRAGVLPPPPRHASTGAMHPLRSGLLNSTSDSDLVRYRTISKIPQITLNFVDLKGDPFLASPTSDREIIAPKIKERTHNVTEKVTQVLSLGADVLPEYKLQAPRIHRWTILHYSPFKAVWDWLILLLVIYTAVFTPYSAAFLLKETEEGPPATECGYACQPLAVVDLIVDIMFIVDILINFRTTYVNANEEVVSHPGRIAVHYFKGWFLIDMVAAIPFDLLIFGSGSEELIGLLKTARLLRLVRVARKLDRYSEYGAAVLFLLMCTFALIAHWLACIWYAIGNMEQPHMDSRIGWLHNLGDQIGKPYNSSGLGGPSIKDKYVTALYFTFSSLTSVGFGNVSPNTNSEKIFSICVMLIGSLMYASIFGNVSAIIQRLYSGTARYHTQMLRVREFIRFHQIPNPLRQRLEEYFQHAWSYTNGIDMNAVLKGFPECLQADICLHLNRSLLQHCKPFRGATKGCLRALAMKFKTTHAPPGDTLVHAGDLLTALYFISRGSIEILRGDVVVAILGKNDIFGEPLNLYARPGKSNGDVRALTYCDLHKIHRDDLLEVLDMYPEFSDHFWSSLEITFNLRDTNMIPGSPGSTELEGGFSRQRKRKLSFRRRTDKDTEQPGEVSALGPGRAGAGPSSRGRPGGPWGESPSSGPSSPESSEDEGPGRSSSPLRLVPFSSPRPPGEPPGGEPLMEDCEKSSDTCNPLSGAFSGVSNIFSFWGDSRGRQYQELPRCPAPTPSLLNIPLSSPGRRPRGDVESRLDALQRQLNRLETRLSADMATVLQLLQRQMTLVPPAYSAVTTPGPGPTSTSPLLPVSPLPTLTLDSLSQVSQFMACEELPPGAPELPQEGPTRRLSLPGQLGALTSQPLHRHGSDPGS

`CC(C)N(CCC(=O)c1ccc2ccccc2c1)Cc1ccccc1`: in test [1], the Potency was 3.16 µM (active). The outcome in test [2], in test [3] and in test [4] was inactive.

Take `CN1C(CSCC(F)(F)F)Nc2cc(Cl)c(S(N)(=O)=O)cc2S1(=O)=O` (centres undefined): the Potency entry in test [5] was “inactive”.

Take `COc1cccc2c1[C@@H]1CN(CCCCn3c(=O)[nH]c4c(sc5ncc(-c6ccccc6)nc54)c3=O)C[C@@H]1CO2`: the Potency in test [1] was 5.01 µM (active). Moreover, the Potency result in test [5] and in test [6] was “inactive” throughout. Besides, the result in test [2], in test [3] and in test [4] was inactive.

For the compound `Brc1ccc([C@H]2CN3CCSC3=N2)cc1`, the Potency in test [1] is 11.2 µM (active). Moreover, the Potency entry in test [6] was “inactive”. Besides, the result in test [2], in test [3] and in test [4] was inactive.

`CN1CCC(N(Cc2cccs2)c2ccccc2)CC1`: the Potency entry in test [5] is “inactive”.

For `Clc1ccc2c(c1)N=C(N1CCNCC1)c1ccccc1N2`, the Potency result in test [6] is “inactive”. Also, the compound was called inactive in test [2], in test [3] and in test [4].

In the case of `COC(=O)C1=C(C)NC(COC(N)=O)=C(C(=O)OC(C)C)C1c1cccc(Cl)c1Cl` (centres undefined), in test [5], the Potency result was “inactive”.

Take `CC(=O)OCC(=O)Nc1cc(C#N)cc(NC(=O)COC(C)=O)c1Cl`: the Potency entry in test [5] was “inactive”.

Take `CCN(CC)CCNC(=O)c1ccc(NS(C)(=O)=O)cc1`: the Potency result in test [5] and in test [6] was “inactive” each time. The result in test [2], in test [3] and in test [4] was inactive.

For the compound `CC(COc1ccccc1)NN` (centres undefined), the Potency result in test [5] is “inactive”.

For the compound `CN1C(=O)CC(C)(c2ccccc2)C1=O` (centres undefined), the Potency entry in test [5] was “inactive”.

Take `O=C(OCC(COC(=O)c1cccnc1)(COC(=O)c1cccnc1)COC(=O)c1cccnc1)c1cccnc1`: the Potency entry in test [5] is “inactive”.

On to `CN(C(=O)C(Cl)Cl)c1ccc(OC(=O)c2ccco2)cc1`, for which the Potency entry in test [5] is “inactive”.

For `CO/N=C(/C(=O)N[C@@H]1C(=O)N2C(C(=O)[O-])=C(C[n+]3ccn4ncccc43)CS[C@H]12)c1nsc(N)n1`, the Potency entry in test [5] was “inactive”.

For the compound `COc1cc(C(=O)NC2CCCNC2)cc(OC)c1OC` (centres undefined), the Potency result in test [5] is “inactive”.

Take `CCOC(=O)[C@H](CCc1ccccc1)N[C@@H](C)C(=O)N(CC(=O)O)C1Cc2ccccc2C1`: the Potency entry in test [5] was “inactive”.

For the compound `CCC(C(=O)NC(=O)NC(C)=O)c1ccccc1` (centres undefined), the Potency result in test [5] was “inactive”.

Take `CCCCCC[C@@H](CCC)C(=O)O`: in test [5], the Potency entry was “inactive”.

With `N#C/C(=C1/SC[C@@H](c2ccc(Cl)cc2Cl)S1)n1ccnc1`, in test [5], the Potency entry is “inactive”.

Regarding `Cc1ccc(/C=N/n2c(-c3ccccc3)csc2=S)cc1`, the Potency entry in test [5] was “inactive”.

On to `CCCc1c2oc(C(=O)O)cc(=O)c2cc2c(=O)cc(C(=O)O)n(CC)c12`, for which the Potency entry in test [5] is “inactive”.

As for `O=C1CC2(CCCC2)CC(=O)N1CCNCC1COc2ccccc2O1` (centres undefined), the Potency entry in test [5] is “inactive”.

For the compound `C[C@H]1NCc2cc(-c3ccc4c(=O)c(C(=O)O)cn(C5CC5)c4c3OC(F)F)ccc21`, the Potency entry in test [5] was “inactive”.

As for `Nc1ncnc2n[nH]c(Nc3ccc(F)cc3)c12`, the Potency in test [6] is 10 µM (active). In addition, the call in test [2], in test [3] and in test [4] was inactive.

In the case of `Cc1nn(-c2ccccc2)c(C)c1/C=N/N1CCN(Cc2ccccc2)CC1`, the Potency entry in test [6] was “inactive”. The compound was called inactive in test [2], in test [3] and in test [4].

Turning to `N[C@@H](Cn1ccc(=O)c(O)c1)C(=O)O`, the result in test [2], in test [3] and in test [4] was inactive.

`C[N+]1(C)CCC(OC(=O)C(O)(c2ccccc2)C2CCCC2)C1` (centres undefined): in test [5], the Potency entry was “inactive”.

For the compound `OC1(c2ccc(Cl)c(C(F)(F)F)c2)CCN(CCCC(c2ccc(F)cc2)c2ccc(F)cc2)CC1`, in test [5], the Potency entry was “inactive”.

On to `CCCCCCCCCCCCCC[N+](C)(C)C`, for which the Potency in test [7] is 25.1 µM (active).

In the case of `CCOC(=O)Cn1cccc1-c1nc(-c2ccc(OC)cc2)c(-c2ccc(OC)cc2)s1`, the Potency entry in test [5] is “inactive”.

As to `O=C(OCC1(COC(=O)c2cccnc2)CCCC(COC(=O)c2cccnc2)(COC(=O)c2cccnc2)C1O)c1cccnc1`, the Potency result in test [5] is “inactive”.

In the case of `CCOC(=O)NNc1nncc2ccccc12`, the Potency entry in test [5] is “inactive”.

On to `CCCCCCCCCCCCCCCCCCNC(=O)OC1CCN(C(=O)OC[C@H](COC(=O)N(Cc2cccc[n+]2CC)C(=O)c2ccccc2OC)OC)CC1`, for which, in test [5], the Potency result is “inactive”.

With `COC(=O)C1=CO[C@@H](O)[C@@H]2C(CO)=CC[C@H]12`, the Potency entry in test [6] is “inactive”. Also, the outcome in test [2], in test [3] and in test [4] was inactive.

Take `CC(=O)OCC[N+](C)(C)C`: the Potency entry in test [5] is “inactive”.

In the case of `O=C1NC(=O)/C(=C/c2ccc3c(c2)OC(F)(F)O3)S1`, the Potency result in test [6] was “inactive”. Also, the compound was classed as inactive in test [2], in test [3] and in test [4].

For the origin of these results see PubChem BioAssay (NCATS).
